Screening data deposited in PubChem BioAssay by Broad Institute.
aSyn 5UTR act: Activators via SNCA 5'UTR binding, MLPCN | alpha-synuclein 5'UTR reporter, activators screen | activity score, % (tested at 7.5 µM), hits read low | 7.1% of 300,000 active; in the data active = activity score below about -60%
* hit, by the source's call. Only a sample is shown.

How did O=c1c2sc(-c3ccccc3)cc2nc2n1CCC2 do in these assays?
aSyn 5UTR act: 82

What do the screens show for `COc1ccc(O)c(/C=N/NC(=O)c2c(C)nnn2-c2nonc2N)c1`?
aSyn 5UTR act: 64

How did COc1cc(/C=C/c2noc(-c3ccccc3O)n2)ccc1OC(C)=O do in these assays?
aSyn 5UTR act: -130*

How did Cn1cc(Cl)c(C(=O)Nc2nccs2)n1 do in these assays?
aSyn 5UTR act: -72*

What do the screens show for `CN(C)c1ccc(C(=O)c2ccc(N(C)C)c(N)c2)cc1N`?
aSyn 5UTR act: -74*

What do the screens show for `O=C(COc1ccccc1)Nc1cccc(-c2nnc(-c3ccccc3)o2)c1`?
aSyn 5UTR act: -64*

Results for COc1ccccc1NC(=O)Nc1ccc(F)c(F)c1 ?
aSyn 5UTR act: -66*

What do the screens show for `Cc1nc(-c2ccc(NC(=O)c3ccco3)cc2)cs1`?
aSyn 5UTR act: 57

Results for Cc1ccc(Nc2nc3ccccc3s2)cc1 ?
aSyn 5UTR act: -171*

How did COc1ccc(N=Cc2nc(-c3ccccc3)oc2OC(=O)c2ccccc2)cc1 do in these assays?
aSyn 5UTR act: -92*

Results for S=C(Nc1ccc(Br)cc1Cl)N1CCCC1 ?
aSyn 5UTR act: -91*

How did N#Cc1c(N)nc(N)nc1Nc1ccc(Br)cc1 do in these assays?
aSyn 5UTR act: -64*

How did COc1ccccc1N1CCN(C2=Nc3cccc4cccc2c34)CC1 do in these assays?
aSyn 5UTR act: -181*

Results for O=C(Nc1nc2ccccc2[nH]1)c1ccc(Cl)cc1 ?
aSyn 5UTR act: 66

What do the screens show for `CC1CCN(C(=O)COC(=O)c2ccc3c(c2)OCO3)CC1`?
aSyn 5UTR act: -118*

Results for CC(=O)c1sc(-c2ccc(Cl)cc2)nc1C ?
aSyn 5UTR act: -101*

How did O=C(COC(=O)c1ccc2c(c1Cl)C(=O)c1ccccc1C2=O)NC1CC1 do in these assays?
aSyn 5UTR act: -66*

How did Cc1ccc(NC(=O)Nc2ccccc2)cc1[N+](=O)[O-] do in these assays?
aSyn 5UTR act: -145*

Results for COC(=O)c1ccc(N2C(=O)CC(SCCN)C2=O)cc1 (stereo not drawn) ?
aSyn 5UTR act: -84*

What do the screens show for `O=C(O)CSCC(=O)Nc1ccc(C2CCCCC2)cc1`?
aSyn 5UTR act: 108

What do the screens show for `CC(=O)Nc1cccc(C(=O)/C=C/c2ccc(/C=C/C(=O)c3cccc(NC(C)=O)c3)cc2)c1`?
aSyn 5UTR act: -129*

How did Cc1ccc(C)c(C(=O)CSc2nnnn2C(C)C)c1 do in these assays?
aSyn 5UTR act: -65*

What do the screens show for `O=C(OCC(=O)c1c[nH]c2ccccc12)c1ccc(Br)o1`?
aSyn 5UTR act: -130*

Results for COc1ccc(OCCC(=O)N2CCCCC2)cc1 ?
aSyn 5UTR act: -63*

Results for COc1ccc(C2CC(c3ccccc3OC(=O)/C=C/c3ccccc3)=NN2C(C)=O)cc1 (stereo not drawn) ?
aSyn 5UTR act: -69*

What do the screens show for `CCOC(=O)/C(C#N)=C/c1c(N2CCN(c3ccccc3)CC2)nc2ccccn2c1=O`?
aSyn 5UTR act: -62*

Results for Fc1ccc(COc2ccc(-c3nnco3)cc2)c(Cl)c1 ?
aSyn 5UTR act: -96*

Results for Nc1c(C(=O)Nc2nc3ccccc3s2)sc2nc(-c3cccs3)ccc12 ?
aSyn 5UTR act: 106

What do the screens show for `Cc1ccc(N=Nc2c(O)[nH]c3ccc(F)cc23)cc1`?
aSyn 5UTR act: -137*

What do the screens show for `Cn1nnnc1N=N/C(=N/Nc1ccccc1)c1ccccc1`?
aSyn 5UTR act: 104

Results for O=C(Nc1cccc([N+](=O)[O-])c1)c1ccc2c(c1)OCCO2 ?
aSyn 5UTR act: -124*

How did Fc1ccc(OCc2nnc(-c3ccccc3Br)o2)c(Cl)c1 do in these assays?
aSyn 5UTR act: -151*

How did Cc1ccc(-c2noc(CN3CCOCC3)n2)cc1 do in these assays?
aSyn 5UTR act: -87*

How did Cc1ccc(CNC(=O)Nc2cccs2)cc1 do in these assays?
aSyn 5UTR act: -115*

How did COc1cc(Cl)ccc1OCc1cc(C(=O)N2C[C@]3(C)C[C@H]2CC(C)(C)C3)no1 do in these assays?
aSyn 5UTR act: -87*

How did O=C(Nc1cccc(NC(=O)c2ccccc2Cl)c1)c1ccc([N+](=O)[O-])o1 do in these assays?
aSyn 5UTR act: 86

What do the screens show for `Cc1ccc(NC(=O)Nc2ccc([N+](=O)[O-])cc2)nc1`?
aSyn 5UTR act: -113*

Results for COc1ccc(CN(C(=O)c2cc3ccccc3oc2=O)C2CCS(=O)(=O)C2)cc1OC (stereo not drawn) ?
aSyn 5UTR act: -115*

How did CN(/N=C/c1ccc(N(C)C)cc1)C1=NS(=O)(=O)c2ccccc21 do in these assays?
aSyn 5UTR act: -97*

How did Cc1cc(C)nc(Nc2n[nH]c(-c3ccccc3C)n2)n1 do in these assays?
aSyn 5UTR act: -136*

Results for O=C(c1ccc2oc(CCc3ccccc3)nc2c1)N1CCC(O)CC1 ?
aSyn 5UTR act: -73*

Results for CC(C)(C)NC(=O)N1CCN(c2nc(-c3ccccc3)ns2)CC1 ?
aSyn 5UTR act: -119*

Results for Cc1nn(-c2ccc(Cl)cc2)c(=O)c2ccccc12 ?
aSyn 5UTR act: -85*

What do the screens show for `Cc1ccc2[nH]c3c(NCCCN4CCCC4=O)ncnc3c2c1`?
aSyn 5UTR act: -77*

What do the screens show for `Cc1ccc2nc(-c3ccc(N4C(=O)CC(N5CCN(CCO)CC5)C4=O)cc3)sc2c1` (stereo not drawn)?
aSyn 5UTR act: -87*

What do the screens show for `O=c1c2ccccc2nnn1COc1cccc(Cl)c1`?
aSyn 5UTR act: -107*

What do the screens show for `Cc1cccc(C(=O)Nc2nnc(SCC(=O)NC3CC3)s2)c1`?
aSyn 5UTR act: -66*

Results for CNC(=O)c1cc2c(ccc3ccccc32)o1 ?
aSyn 5UTR act: -60*

What do the screens show for `COc1c(OC(C)=O)ccc(/C=C/c2ccc3cccc(OC)c3n2)c1[N+](=O)[O-]`?
aSyn 5UTR act: -146*

How did O=C(CCc1nnc(CCc2c[nH]c3ccccc23)o1)NC1CCC1 do in these assays?
aSyn 5UTR act: -133*

What do the screens show for `CC(=O)Nc1ccc2nc(-c3ccc(Br)o3)[nH]c2c1`?
aSyn 5UTR act: -127*

How did CCc1ccc(NC(=O)c2noc3c2CCc2ccccc2-3)cc1 do in these assays?
aSyn 5UTR act: -95*

What do the screens show for `CCOc1cc(/C=C2\CN(CC)C/C(=C\c3ccc(O)c(OCC)c3)C2=O)ccc1O`?
aSyn 5UTR act: 102

What do the screens show for `CNC(=O)c1c(NC(=O)c2nc3ccccc3s2)sc2c1CCC2`?
aSyn 5UTR act: -256*

What do the screens show for `Nc1nc(COc2ccc3ccccc3c2)cs1`?
aSyn 5UTR act: -79*

Results for Cc1ccc(CNC(=O)Nc2cccc(C)c2)cc1 ?
aSyn 5UTR act: -117*

How did CCCc1cc2c(cc1NC(=O)c1ccc(C(C)(C)C)cc1)OCO2 do in these assays?
aSyn 5UTR act: -74*

Results for CCCOc1ccc2cc(-c3ccccn3)c(=O)oc2c1 ?
aSyn 5UTR act: 77

What do the screens show for `Cc1csc(=NC(=O)c2ccccc2)n1C`?
aSyn 5UTR act: -126*

How did Cc1cc(/C=C(/C#N)C(=O)Nc2ccccc2)c(C)n1-c1cccnc1 do in these assays?
aSyn 5UTR act: -160*

Results for COc1ccc(/C=N/Nc2ncnc3sc(C)c(C)c23)cc1 ?
aSyn 5UTR act: -114*

What do the screens show for `C/C(=N\Nc1nc2ccccc2[nH]1)c1ccc(Cl)s1`?
aSyn 5UTR act: -104*

How did Cc1cccc(Cn2cc(SCC(=O)Nc3nccs3)c3ccccc32)c1 do in these assays?
aSyn 5UTR act: -156*

How did O=C(NCc1ccc(F)cc1)Nc1ccccc1 do in these assays?
aSyn 5UTR act: -108*

How did COCCCNCCCCOc1ccc(OCc2ccccc2)cc1 do in these assays?
aSyn 5UTR act: -69*

How did O=C(CCC(=O)c1cccs1)c1cccs1 do in these assays?
aSyn 5UTR act: -69*

What do the screens show for `COc1ccc(NC(=O)/C(C#N)=C/c2ccc(Br)o2)cc1`?
aSyn 5UTR act: -66*

How did Cc1ccccc1C1=NC(c2ccc(F)cc2F)ON1 (stereo not drawn) do in these assays?
aSyn 5UTR act: -90*
